Sampled rows, rich in hits. Any-hit rate of the full collection: about 7.8%.
HCV inh – inhibitors of hepatitis C virus infection. Huh7.5.1 HCVcc-Cre infection, luciferase reporter, 44 h. Potency, µM (series often up to 41.8 µM), without a hit: at the top dose activity change, negative = inhibition, hits mostly inhibitors. 3.4% of 340,000 active; active = well fitted inhibition curve with a large enough effect; inconclusive = small, poorly fitted or top-dose-only effect, or another doubt; inactive = no such curve, though single readings can be large or run the other way; note: potency is the fitted concentration of half-maximal effect
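Antiviral activity was scored by luciferase reporter output from cells infected with HCVcc-Cre (~0.5 moi) in presence of compound, 44 h infection period, cells seeded 1,000/well 4 h prior.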
VACV mCherry inh – inhibitors of vaccinia virus infection (mCherry reporter signal); Vaccinia virus mCherry reporter infection, fluorescence; Potency, µM (doses to about 36.5 µM), without a hit: top-dose activity change, negative = inhibition, most hits filed as inhibitors; 0.63% of 310,000 active; AID 720579; calls by dose curve; tested in A549 cells; note: potency is the fitted concentration of half-maximal effect; nearly all actives have a fitted effect of over 35% in size
VACV Venus inh – vaccinia inhibition (Venus reporter); Vaccinia virus Venus reporter expression, fluorescence; Potency, µM (top dose mostly 36.5 µM), for the others: top-dose activity change, negative = inhibition, actives largely listed as inhibitors; 0.46% of 330,000 active; calls by dose curve; tested in A549 cells; note: potency is the fitted concentration of half-maximal effect; nearly all actives have a fitted effect of over 30% in size
Lassa entry inh – blocks Lassa virus binding to or entry into cells; Lassa virus pseudotype entry inhibition, cell reporter; Potency, µM (doses to about 37.9 µM), for the others: top-dose activity change, negative = inhibition, hits mostly inhibitors; 1.2% of 300,000 active; AID 540256; calls by dose curve; tested in HEK293 cells; note: potency is the fitted concentration of half-maximal effect; nearly all actives have a fitted effect of over 50% in size
HCMV antiviral – inhibitors of human cytomegalovirus; HFF cells, HCMV-luciferase reporter, 72 h; hits give low values; activity change, negative = inhibition, % at 57.5 µM; 4.5% of 410,000 active; in the data active = activity change below about -60%; inconclusive = no clear call, values can overlap the other calls; inactive = above about -39%
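Compounds were evaluated in HFFs infected with an HCMV luciferase reporter virus (MOI 1 PFU/cell). Luciferase in lysates collected 72 h post infection served as the replication measure.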
MARV entry inh – Marburg virus entry inhibition; Potency, µM (titrated, usually from 37.8 µM), inactives show top-dose activity change, negative = inhibition, most hits filed as inhibitors; 1.8% of 300,000 active; Marburg virus pseudotyped entry inhibition, cell reporter; calls by dose curve; tested in HEK293 cells; note: potency is the fitted concentration of half-maximal effect
An asterisk follows results filed as active; i = inactive; ? = inconclusive; . = no result shown; + = active, no number; ! = a repeat was not active; [ ] = another dose, or the depositor's remark. % is set by controls: 0 for no effect and ±100 for the full control effect.

SMILES | HCV inh | VACV mCherry inh | VACV Venus inh | Lassa entry inh | HCMV antiviral | MARV entry inh
COc1ccccc1CNC(=O)c1cnc2sccn2c1=O | 10µM* | 0% | -14% | . | 14 | .
CCC(C)(C)C1CCC(=NNc2nc3ccccc3[nH]2)CC1 (centres undefined) | ? | . | . | 8.2µM* | ? | ?
O=C(Nc1ccccc1SCC1CSc2nc3ccccc3c(=O)n21)c1ccccc1 (centres undefined) | 1% | . | -7% | ? | -70* | ?
CCC(=O)N1c2ccccc2CC1C(=O)NCc1ccc(CC)cc1 (centres undefined) | . | -7% | -8% | 8%[46.1 µM] | 16 | .
CCOc1ccc(C(=O)NCc2ccc3c(c2)CCN3C(=O)c2ccccc2)cc1 | . | i | -8% | 18%[46.1 µM] | -32 | .
CC[C@]12c3[nH]c4ccc(Cl)cc4c3CCN1C(=O)[C@@H](CC(=O)NCCC1=CCCCC1)C[C@@H]2C(=O)N1CCN(C(=O)c2ccco2)CC1 | 32µM* | -6% | -20% | . | ? | -7%
COCCn1c(SCC(=O)Nc2cccnc2Cl)nc2ccccc21 | -2% | . | . | . | ? | .
CCC(CO)Oc1cc(NCc2ccccc2Cl)c2ncn(C(C)C)c2c1 (centres undefined) | 2.2µM* | -16% | -25% | . | 28 | .
CC1CCN(Cc2c(C(=O)N/N=C/c3ccccc3O)nnn2-c2nonc2N)CC1 | 3.5µM* | 2µM* | ? | ? | -95* | 3.2µM*
COc1ccc(S(=O)(=O)N2CCC(C(=O)NCCc3ccc(OC)c(OC)c3)CC2)cc1 | . | i | -15% | . | -5 | .
Clc1ccc(Nc2ncnc3ccc(Br)cc23)cc1 | ? | ? | ? | -23% | -83* | ?
CCCn1c(N)c(C(=O)CN(C)CC(=O)Nc2ccccc2CC)c(=O)[nH]c1=O | 1% | . | . | . | -103* | .
COc1ccc(OCC(=O)Nc2ccc(N3CCN(C(=O)c4ccco4)CC3)cc2)cc1 | -12% | i | 10% | 14% | ? | ?
Cc1ccc(-n2c3c(cc(-c4nc(-c5ccc(Cl)cc5)cs4)c2=O)C(=O)CC(C)(C)C3)cc1C | . | -7% | -4% | -4%[46.1 µM] | 4 | -28%[46.1 µM]
O=C(NC1CCCc2ccccc21)c1cnn2c1NC(=C1CC1)C=C2C(F)F (centres undefined) | . | -18% | -29% | . | . | .
CCc1nn(CC(=O)NCCCN2CCOCC2)c(=O)c2cc3cc(F)ccc3n12 | -32% | -7% | -8% | 16%[46.1 µM] | + | 7%[46.1 µM]
CN(C)c1cc(O)c(C(=S)Nc2ccccc2)c(N(C)C)c1 | 11µM* | -5% | -4% | 10% | 40 | ?
CN1C2CCC1/C(=C\c1ccccc1)C(=O)/C2=C\c1ccccc1 | 13µM* | . | . | ? | -66* | 15µM*
Cc1cc(C)c2sc(N(Cc3cccnc3)C(=O)CCS(=O)(=O)c3ccccc3)nc2c1 | . | -1% | -13% | 9%[46.1 µM] | 0 | .
Cn1cc(C(C[N+](=O)[O-])c2ccccc2)c2ccccc21 (centres undefined) | ? | . | . | . | 9 | .
Cc1ccc(-c2[nH]nc(N)c2N=Nc2ccccc2C)cc1 | ? | ? | ? | ? | -65* | 8.2µM*
CCOC(=O)c1sc2nccc(N(C)C)c2c1N=CNOCc1ccccc1 | 7.9µM* | -27% | -14% | ? | 11 | -16%
COc1cc(NC(=O)C2=C(N3CCOCC3)/C(=C\c3ccc(N(C)C)cc3)CCC2)cc(OC)c1OC | 6.3µM* | ? | ? | ? | -91* | ?
CSc1nnc2c(n1)[nH]c1c(C)cccc12 | -18% | -15% | -29% | -2% | 10 | 3%
CCOc1ccc(S(=O)(=O)Nc2cccc(-c3ccc(N4CCCC4)nn3)c2)cc1 | . | -4% | -23% | -4%[46.1 µM] | 29 | .
COc1cc(Cn2c3ccc(NC(=O)NCCc4ccccc4)cc3c(=O)n2C)ccc1F | . | 17% | -16% | . | -68* | .
O=[N+]([O-])c1ccc2ncnc(N3CCN(Cc4ccc5c(c4)OCO5)CC3)c2c1 | ? | . | . | . | -80* | .
CCn1c(C)nc2cc(C(=O)N/N=C/c3ccc(O)c(O)c3O)ccc21 | -14% | -12% | 1% | -10% | -8 | ?

Source: PubChem BioAssay (National Center for Advancing Translational Sciences (NCATS))
